Inconclusive results are not listed. Active and inactive are the calls of the source. The calls were made as follows, unless noted: active = hit-call score of the fitted dose curve at least 0.9, where 1 is the maximum; inconclusive = response in the unintended direction; inactive = score below 0.9.

The target in assay [1] is Cellular tumor antigen p53 (Homo sapiens) (UniProt P04637). Briefly: TOX21_p53_BLA_p2_ratio: Tox21 HCT-116 p53 Agonism Beta-lactamase Assay, Ratio, Phase 2 (AID 2283592). The method, boiled down:
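Ratio endpoint: beta-lactamase cleavage of CCF4-AM, blue (460 nm) over green (530 nm). HCT116 reporter line; 16 h treatment, 37C; substrate 2 h RT.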

Assay [2] in a line: TOX21_p53_BLA_p3_viability: Viability Assessment in the Tox21 HCT-116 p53 Agonism Beta-lactamase Assay, Phase 3 (AID 2283593).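 Also: cells exposed to compound for 16 h before reading.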 The method, boiled down:
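HCT-116 cells (4000/well) rested 5 h at 37C, then got DMSO compounds by pin tool (217-fold dilution) for 16 h at 37C, 5% CO2. After the bla read, CellTiter-Glo was added and luminescence read at 30 min, room temperature.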

The target in assay [3] is Cellular tumor antigen p53 (Homo sapiens) (UniProt P04637). As to the kind of experiment: TOX21_p53_BLA_p3_ratio: Tox21 HCT-116 p53 Agonism Beta-lactamase Assay, Ratio, Phase 3 (AID 2283596). In a few lines: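 Cells were seeded at 4000/well, rested 5 h at 37C, then dosed with DMSO compound solutions (217-fold dilution) for 16 h. CCF4-AM substrate was loaded for 2 h at room temperature, and the 460/530 nm emission ratio was fitted for gain of signal versus DMSO.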
Cellular tumor antigen p53 (Homo sapiens), sequence (P04637 whole entry, looked up): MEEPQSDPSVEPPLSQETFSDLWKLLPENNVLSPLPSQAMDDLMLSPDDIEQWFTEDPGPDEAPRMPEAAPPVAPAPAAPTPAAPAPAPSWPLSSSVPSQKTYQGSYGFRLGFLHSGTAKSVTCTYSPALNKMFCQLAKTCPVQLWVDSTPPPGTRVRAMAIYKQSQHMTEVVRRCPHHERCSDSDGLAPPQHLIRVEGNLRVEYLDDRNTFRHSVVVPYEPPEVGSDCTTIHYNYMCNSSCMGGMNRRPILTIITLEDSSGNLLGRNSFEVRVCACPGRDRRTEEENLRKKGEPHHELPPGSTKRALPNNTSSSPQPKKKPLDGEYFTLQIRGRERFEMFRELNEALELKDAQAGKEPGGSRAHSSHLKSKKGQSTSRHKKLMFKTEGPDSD

Assay [4] can be described thus: TOX21_p53_BLA_p4_viability: Viability Assessment in the Tox21 HCT-116 p53 Agonism Beta-lactamase Assay, Phase 4 (AID 2283597).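 Also: hits lower the luminescence signal meaning cytotoxicity.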 The method, boiled down: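 Cytotoxicity was inferred from loss of CellTiter-Glo luminescence. HCT116 cells had been dosed with compounds after 5 h plating, incubated 16 h at 37C and 5% CO2, and exposed to the CCF4-AM substrate for 2 h.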
For assay [5], the target named is Cellular tumor antigen p53 (Homo sapiens) (UniProt P04637). Briefly: TOX21_p53_BLA_p5_ratio: Tox21 HCT-116 p53 Agonism Beta-lactamase Assay, Ratio, Phase 5 (AID 2283599). In a few lines:
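HCT-116 cells carrying a p53-inducible beta-lactamase reporter were seeded at 4000 cells/well and dosed after 5 h with compound in DMSO (217-fold dilution). After 16 h at 37C, CCF4-AM substrate was added for 2 h, and the 460/530 nm emission ratio was scored as gain-of-signal versus DMSO.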

Assay [6] has the same target. As to the kind of experiment: TOX21_p53_BLA_p4_ratio: Tox21 HCT-116 p53 Agonism Beta-lactamase Assay, Ratio, Phase 4 (AID 2283601). The method, boiled down: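 HCT116 cells carrying an inducible beta-lactamase reporter were plated at 4000 cells/well, rested 5 h, then exposed to compounds in DMSO (217-fold dilution) for 16 h at 37C. CCF4-AM substrate was loaded 2 h at room temperature; 460/530 nm emission ratio scored gain-of-signal versus DMSO.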

The nature of assay [7]: TOX21_p53_BLA_p5_viability: Viability Assessment in the Tox21 HCT-116 p53 Agonism Beta-lactamase Assay, Phase 5 (AID 2283600). The method, boiled down:
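Luciferase-coupled ATP quantitation of cells treated for 16 h (37C, 5% CO2) with test chemicals delivered in DMSO via a 217-fold dilution; 4000 cells/well; reagent incubated 30 min at room temperature before luminescence reading.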

Assay [8] in a line: CCTE_Deisenroth_DEVTOX-GLR_legacy_CellCount: (Legacy) Viability Assessment in CCTE's DevTox GLR-Endo Assay, Deisenroth Lab (AID 2284331; active = hit-call score of the fitted dose curve at least 0.9, where 1 is the maximum; inactive = score below 0.9). The note with it: actives raise or lower the signal. The method, boiled down: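 Human pluripotent RUES2-GLR cells differentiated 48 h with two 24-h-interval exposures, 10-point 1 nM–200 uM series, 0.2% DMSO. Fixed nuclei counted by high-content imaging (5 fields/well); bidirectional fit vs DMSO, n≥4.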

Assay [9] deals with SRY-box transcription factor 17 (SOX17) Protein Expression, Deisenroth Lab, SOX17 (gene 64321). Briefly: CCTE_Deisenroth_DEVTOX-GLR_legacy_Sox17: (Legacy) CCTE's DevTox GLR-Endo Assay Evaluation of SRY-box transcription factor 17 (SOX17) Protein Expression, Deisenroth Lab (AID 2284341; active = hit-call score of the fitted dose curve at least 0.9, where 1 is the maximum; inactive = score below 0.9). To be noted: actives raise or lower the signal. The method, boiled down:
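RUES2-GLR human pluripotent cells differentiated toward endoderm for 48 h, dosed twice at 24 h intervals (1 nM–200 uM, 10 points). Imaging gives % SOX17+ cells (intensity >5x BMAD above pluripotent control median); bidirectional fit versus 0.2% DMSO.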

In assay [10] the test system is SRY-box transcription factor 2 (SOX2) Protein Expression, Deisenroth Lab, SOX2 (gene 6657). As to the kind of experiment: CCTE_Deisenroth_DEVTOX-GLR_legacy_Sox2: (Legacy) CCTE's DevTox GLR-Endo Assay Evaluation of SRY-box transcription factor 2 (SOX2) Protein Expression, Deisenroth Lab (AID 2284346; active = hit-call score of the fitted dose curve at least 0.9, where 1 is the maximum; inactive = score below 0.9). The method, boiled down: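 Two exposures, 24 h apart, during 48 h defined-media differentiation of seeded RUES2-GLR cells; nuclei-stained cells imaged. Sox2 positivity called at 5x BMAD above endoderm control median, DMSO median subtracted.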

The test system of assay [11] is SRY-box transcription factor 17 (SOX17) Protein Expression, Deisenroth Lab, SOX17 (gene 64321). As to the kind of experiment: CCTE_Deisenroth_DEVTOX-GLR_Endo_SOX17: CCTE's DevTox GLR-Endo Assay Evaluation of SRY-box transcription factor 17 (SOX17) Protein Expression, Deisenroth Lab (AID 2284413; active = hit-call score of the fitted dose curve at least 0.9, where 1 is the maximum; inactive = score below 0.9). In a few lines:
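Fluorescent microscopy of a SOX17 reporter in RUES2-GLR pluripotent cells scored endoderm differentiation after 48 h and two 24-h-spaced exposures. Values are percent change in SOX17+ population against 0.2% DMSO, n=4 experimental replicates.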

The subject of assay [12] is Brachyury (BRA) Protein Expression, TBXT (gene 6862). Briefly: CCTE_Deisenroth_DEVTOX-GLR_Endo_BRA: CCTE's DevTox GLR-Endo Assay Evaluation of Brachyury (BRA) Protein Expression, Deisenroth Lab (AID 2284417; active = hit-call score of the fitted dose curve at least 0.9, where 1 is the maximum; inactive = score below 0.9). The method, boiled down: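 RUES2-GLR pluripotent cells differentiated 48 h with two chemical exposures 24 h apart, 10-point range 1 nM - 200 uM. Percentage of BRA+ cells per total count by high-content imaging, minus 0.2% DMSO control.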

Assay [13] in a line: CCTE_Deisenroth_DEVTOX-GLR_Endo_CellCount: Viability Assessment in CCTE's DevTox GLR-Endo Assay, Deisenroth Lab (AID 2284420; active = hit-call score of the fitted dose curve at least 0.9, where 1 is the maximum; inactive = score below 0.9). In a few lines: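 RUES2-GLR human pluripotent cells seeded 24 h, then differentiated 48 h with two chemical exposures at 24 h intervals (10-point, 1 nM - 200 uM). Fixed, nuclear-stained, imaged; nuclei counts give % change in cell count versus 0.2% DMSO.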

In assay [14] the test system is SRY-box transcription factor 17 (SOX17) Protein Expression, Deisenroth Lab, SOX17 (gene 64321). Briefly: CCTE_Deisenroth_DEVTOX-GLR_Pluri_SOX17: CCTE's DevTox GLR-Pluri Assay Evaluation of SRY-box transcription factor 17 (SOX17) Protein Expression, Deisenroth Lab (AID 2284427). The method, boiled down:
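RUES2-GLR human pluripotent cells were seeded 24 h, then differentiated 48 h in defined media with two chemical exposures 24 h apart (10-point series, 1 nM - 200 uM). Fixed, nuclear-stained cells were imaged; %SOX17+ cells minus 0.2% DMSO control reported.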

The nature of assay [15]: CCTE_Deisenroth_DEVTOX-GLR_Pluri_CellCount: Viability Assessment in CCTE's DevTox GLR-Pluri Assay Evaluation of Total Cell Counts, Deisenroth Lab (AID 2284430; active = hit-call score of the fitted dose curve at least 0.9, where 1 is the maximum; inactive = score below 0.9). The method, boiled down:
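Cytotoxicity readout: fluorescent nuclei counts by high-content imaging, expressed as percent change relative to 0.2% DMSO. Human RUES2-GLR pluripotent line differentiated 48 h, dosed twice at 24-h intervals across 1 nM - 200 uM (10 points).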

As to `CCCc1c2oc(C(=O)O)cc(=O)c2cc2c(=O)cc(C(=O)O)n(CC)c12`, the outcome in assay [1], in assay [2], in assay [3], in assay [4], in [5] and in assay [6] was inactive.

As for `CNC(=O)c1cc(Oc2ccc(NC(=O)Nc3ccc(Cl)c(C(F)(F)F)c3)cc2)ccn1`, the AC50 is 7.13 µM (active) in assay [1]; 5.52 µM (active) in assay [3]; 6.76 µM (active) in assay [5]; 1.11 µM (active) in assay [8]; 0.609 µM (active) in [9]; 1.5 µM (active) in [10]. Besides, the AC50 was 0.604 µM (active) in assay [11]; 4.31 µM (active) in assay [12]; 1.08 µM (active) in assay [13]; 20.9 µM (active) in assay [14]; 184 µM (active) in assay [15]. Moreover, the compound was called inactive in [2], in [4], in assay [7] and in assay [6].

On to `N[C@@H](Cc1cc(I)c(O)c(I)c1)C(=O)O`, for which the result in [1], in assay [2], in assay [3], in assay [4], in assay [5] and in assay [6] was inactive.

With `Cc1cccc(C)c1Nc1ncccc1C(=O)O`, the AC50 in [1] is 43.8 µM (active). Besides, the call in assay [2], in [3], in assay [4], in assay [5], in [7] and in [6] was inactive.

For `CS(=O)(=O)Nc1cc2occ(NC=O)c(=O)c2cc1Oc1ccccc1`, the outcome in assay [1], in assay [2], in [3], in assay [4] and in [7] was inactive.

For `C[N+]12CCC(CC1)C(OC(=O)C(O)(c1ccccc1)c1ccccc1)C2` (centres undefined), the outcome in [1], in assay [2], in assay [3], in assay [4] and in assay [6] was inactive.

With `O=C(O)c1c2ccccc2cc2ccccc12`, the result in assay [1], in assay [2], in [3], in [4], in assay [7] and in [6] was inactive.

`CC(C)=C1CC[C@@H](C)CC1=O`: the outcome in assay [1], in assay [2], in assay [3], in assay [4], in assay [5] and in assay [6] was inactive.

`CC(C)(O)CCCC1=CCC(C=O)CC1` (centres undefined): the outcome in assay [1], in assay [2], in [3], in assay [4] and in [7] was inactive.

Regarding `NCCCC[C@H](N[C@@H](CCc1ccccc1)C(=O)O)C(=O)N1CCC[C@H]1C(=O)O`, the result in assay [1], in [2], in assay [3], in [4], in assay [7] and in assay [6] was inactive.

In the case of `CCCCCCCCCCC[C@@H](C[C@@H]1OC(=O)[C@H]1CCCCCC)OC(=O)[C@H](CC(C)C)NC=O`, the outcome in assay [1], in assay [2], in assay [3], in [4], in [5] and in [6] was inactive.

For the compound `CCCCC(O)c1ccccc1` (centres undefined), the outcome in assay [1], in assay [3], in assay [4], in [7] and in assay [6] was inactive. The AC50 in [2] was 30.6 µM (active).

The record behind these values is PubChem BioAssay (EPA / NIEHS).
